According to PubChem BioAssay AID1619 (SRMLSC, 2009):
Screen size: about 220,000 compounds; about 830 (0.38%) were called active. A selection follows. Potency and affinity values are given separately. Unmarked numbers belong to inactive results.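 Rule for the calls: active = compound inhibiting the enzyme by more than half at any dose during confirmatory dose-response retesting; inconclusive = strong single-dose inhibitors picked by rank but not retested; inactive = the rest.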

biological target: Leucine aminopeptidase (Plasmodium falciparum (isolate 3D7)) (UniProt Q8IL11); experiment: P. falciparum M17LAP inhibitors, primary screen, biochemical, fluorogenic H-Leu-NHMec substrate, 1536-well (AID 1619); conditions: recombinant M17LAP, H-Leu-NHMec fluorogenic kinetic assay; at 30 µM; stronger effect = higher value;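 note: plate controls were full reaction with DMSO carrier for no effect and no enzyme background for full effect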
Sequence (Q8IL11 whole entry, looked up): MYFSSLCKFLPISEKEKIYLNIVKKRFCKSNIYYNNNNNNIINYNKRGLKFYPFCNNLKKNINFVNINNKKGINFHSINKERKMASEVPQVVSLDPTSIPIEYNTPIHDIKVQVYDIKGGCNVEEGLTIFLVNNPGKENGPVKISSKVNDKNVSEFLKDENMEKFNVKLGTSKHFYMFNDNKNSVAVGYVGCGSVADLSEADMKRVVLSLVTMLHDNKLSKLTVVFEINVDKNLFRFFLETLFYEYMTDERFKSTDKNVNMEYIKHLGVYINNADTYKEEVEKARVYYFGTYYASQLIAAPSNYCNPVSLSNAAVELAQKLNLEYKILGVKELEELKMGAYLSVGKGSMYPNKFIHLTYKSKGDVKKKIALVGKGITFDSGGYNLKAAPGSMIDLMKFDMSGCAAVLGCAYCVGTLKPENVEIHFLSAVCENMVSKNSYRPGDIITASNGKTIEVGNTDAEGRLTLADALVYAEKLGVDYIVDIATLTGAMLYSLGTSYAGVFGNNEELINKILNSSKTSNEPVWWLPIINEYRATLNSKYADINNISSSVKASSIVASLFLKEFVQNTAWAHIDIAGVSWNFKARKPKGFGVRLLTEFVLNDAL

SMILES | inhibition
O=C(COC(=O)c1n[nH]c2ccccc12)c1cc(F)ccc1F | 3.93%
COC(=O)c1cc(NC(C)=O)ccc1N1CCOCC1 | 8.76%
CC(C)(C)c1ccc(C2C(C#N)=C(N)Oc3n[nH]c(-c4cccnc4)c32)cc1 (stereo not drawn) | 3.44%
Cc1ccc(Cn2ccc(NC(=O)c3cc4nc5c(c(C(F)(F)F)n4n3)CCc3ccccc3-5)n2)cc1 | 13.9%
COc1ccc(CC(CC(=O)O)C(=O)NCc2ccccc2)cc1 (stereo not drawn) | -4.42%
COc1ccc(NC(=O)C(Cc2ccccc2)n2cccc2)cc1 (stereo not drawn) | -2.31%
COc1ccc(OC)c(NC(=O)C(CC(=O)O)Cc2ccc(Cl)cc2)c1 (stereo not drawn) | 35.7%
COc1ccc(NC(=O)C(CC(=O)O)C(C)c2ccccc2)cc1 (stereo not drawn) | -2.5%
COc1ccc(C(CC(=O)Nc2ccc(F)cc2)c2ccccc2)cc1 (stereo not drawn) | -0.86%
COc1ccc(NC(=O)Cc2ccccc2)cc1 | 34.6%
CCOc1ccc(NC(=O)C(CC(=O)O)Cc2ccccc2)cc1 (stereo not drawn) | 1.68%
COc1ccc(NC(=O)C(CC(=O)O)Cc2ccc(C)cc2)cc1 (stereo not drawn) | 53%
CCOC(=O)Nc1ccc2nc3n(c(=O)c2c1)CCCCC3 | 9.64%
COc1ccc2ccccc2c1CN1CCN(Cc2ccccc2)CC1 | 7.12%
CN1CCN(c2cc(=O)n(Cc3ccc(F)cc3)c(=O)[nH]2)CC1 | -0.83%
COc1ccc(-c2nc(=S)[nH][nH]2)cc1OC | -3.54%
O=C(O)CC(Cc1ccc(Cl)cc1)C(=O)Nc1ccc([N+](=O)[O-])cc1 (stereo not drawn) | 44.7%
O=C(O)CC(NNC(=O)c1ccccc1)C(=O)Nc1ccc([N+](=O)[O-])cc1 (stereo not drawn) | 4.13%
c1ccc(COc2ccc(CNCc3cccs3)cc2)cc1 | 0.61%
Cc1cc(NC(=O)CSc2nnc(CNc3ccc(F)cc3)n2C2CCCCC2)no1 | -6.09%
COc1cc2nc(C3CCC3)nc(N3CCN(c4ccccc4OC)CC3)c2cc1OC | 7.31%

SMILES | inhibition
CCOc1c(Br)cc(CNc2ccc3c(c2)OCCO3)cc1OC | 2.99%
CCOc1c(Br)cc(CNC2CCCCCCC2)cc1OC | -3.96%
COc1cc(CO)cc(Br)c1OCC(=O)O | -4.17%
COc1cc(CNc2ccc(N3CCOCC3)cc2)cc(Br)c1OC | -2.11%
CCOC(=O)c1nc(Nc2ccc(C(=O)O)cc2)c2ccccc2n1 | 23.8%
CCOc1ccc(N2C(=O)/C(=C/c3ccccc3)N=C2SC)cc1 | 2.97%
COC1=C(OC)C(=O)C(CCCCCCCCCCO)=C(C)C1=O | -2.37%
CS(=O)(=O)N(CC(=O)NC1CCCCC1)Cc1ccc(Cl)cc1 | 4.5%
CN(c1cccc(NC(=O)CN2C(=O)c3ccccc3S2(=O)=O)c1)S(C)(=O)=O | 51.6%
O=C(CN1C(=O)c2ccccc2S1(=O)=O)NC1CCCC1 | 33.2%
CC(C)NC(=O)CN1C(=O)c2ccccc2S1(=O)=O | 7.45%
O=C(CCN1C(=O)c2ccccc2S1(=O)=O)Nc1ccccc1 | 6.82%
O=C(CN1c2cccc3cccc(c23)S1(=O)=O)Nc1ccccc1 | 2.82%
O=C(CN1C(=O)c2ccccc2S1(=O)=O)Nc1cccnc1 | 27.9%
COc1ccc(NC(=O)CN2c3cccc4cccc(c34)S2(=O)=O)c(OC)c1 | 13.8%
O=C(CN1C(=O)c2ccccc2S1(=O)=O)NC1CCCCCC1 | 5.61%
COc1ccc(NS(=O)(=O)c2cccc(C(=O)N/N=C/c3ccc4c(c3)OCCO4)c2)cc1 | 6.63%
COc1ccccc1-c1noc(-c2cccnc2)n1 | -3.7%
CCOC(=O)c1[nH]c(C)c(C(=O)N2CCc3c([nH]c4ccccc34)C2c2ccccn2)c1C (stereo not drawn) | -1.65%
COC(=O)C(C(=O)NCC1CCCO1)C1CCCCCC1 (stereo not drawn) | 13.6%
COC(=O)CSC(C)C(=O)Nc1nnc(C(C)C)s1 (stereo not drawn) | -2.42%

SMILES | inhibition
CCc1nnc(NC(=O)C(C)C)s1 | -5.28%
CCOC(=O)CSC(CC)C(=O)Nc1nnc(C(C)C)s1 (stereo not drawn) | 20.9%
CC(C)c1nnc(NC(=O)CSc2nc3ccccc3s2)s1 | -2.5%
CCc1nnc(NC(=O)C(CC)c2ccccc2)s1 (stereo not drawn) | -2.8%
CCC(Sc1nc2ccccc2s1)C(=O)Nc1nnc(C)s1 (stereo not drawn) | 22.9%
Cc1cc(-c2ccco2)n(CC(=O)NCCN(C)C)n1 | -1.86%
CCCCNC(=O)NC12CC3CC(CC(C3)C1)C2 | 3.38%
S=C(Nc1ccccc1Cl)NC1CC2CCCC(C1)N2C1CC1 (stereo not drawn) | 19.9%
COc1ccc(-c2noc(=O)[nH]2)cc1 | -9.72%
COc1ccc(-c2nc3ccccc3[nH]2)cc1 | 12.5%
O=C(CCn1c(=O)oc2ccccc21)Nc1nccs1 | 0.79%
Nc1cc(C2CCCC2)nn1-c1ccccc1 | 16.1%
Cc1nn(CC(=O)NCCCN2CCOCC2)c(C)c1[N+](=O)[O-] | 3.72%
COC(=O)NCc1cc2cc(Cl)ccc2[nH]1 | 8.05%
O=S(=O)(N/N=C\C=C\c1ccccc1)c1ccc(Br)cc1 | 31.2%
O=S(=O)(Nc1ccn(-c2ccccc2)n1)c1ccc(Br)cc1 | 21.4%
Cc1ccc(C(=O)Nc2ccccc2C(=O)N2CC3(C)CC2CC(C)(C)C3)cc1 (stereo not drawn) | -0.05%
COc1ccc(C[C@H]2CN3C(=NC[C@@H]3C(C)C)N2C[C@H](C)NC(=O)c2ccc(C)c(Br)c2)cc1 | -1.28%
COc1ccc2c(c1OC)C(=O)OC2Nc1nc(-c2cc3cc([N+](=O)[O-])ccc3oc2=O)cs1 (stereo not drawn) | 42.4%
COc1ccc2c(c1OC)C(=O)OC2Nc1nc(-c2cc3cc(Br)ccc3oc2=O)cs1 (stereo not drawn) | -3.55%
CSc1nsc(SC)c1CO | -0.7%
